These results are taken from the supplement of paper PMC10338343.

± gives the standard deviation.

Experiment [1] has as its system MILI (PIWIL2) piRISC loaded with L1MC piRNA (26 nt). Kind of experiment: pre-steady-state target cleavage rate (min^-1); guide: L1MC piRNA 5'p-UAACUAAAUACUAUGCAAGCUGUAGG; higher = faster piRNA-guided slicing of the target. An outline of the steps:
(§1)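 A transcribed, DNA-blocked target RNA library […] was incubated at 33 °C for 0–8 or 0–960 min with 1 nM active affinity-purified piRISC carrying one synthetic guide, in HEPES–potassium acetate buffer with or without 500 nM GTSF1 partner protein. Uncleaved targets were then sequenced and normalised to depth and to weakly complementary targets. Data from three trials were pooled, with k3 capped at 0.0001 min^-1, and a burst-and-steady-state fit yielded the pre-steady-state cleavage rate.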

In experiment [2] the test system is EfPiwi piRISC loaded with L1MC piRNA (26 nt). Kind of experiment: pre-steady-state target cleavage rate (min^-1); auxiliary factor: 500 nM Ephydatia muelleri Gtsf1; guide: L1MC piRNA 5'p-UAACUAAAUACUAUGCAAGCUGUAGG; MIWI and MILI are mouse PIWI proteins and EfPiwi is from a freshwater sponge; tags in brackets are library labels; higher = faster piRNA-guided slicing of the target. An outline of the steps: as §1
Where [3] appears, read: auxiliary factor: 500 nM mouse GTSF1.
Where [4] appears, read: auxiliary factor: none (no GTSF1).

With UCCUCCUACAGCUUGCAUAGUAUUAACUUA, the “pre-steady-state target cleavage rate” value in experiment [1] (setting [3]) worked out at 0.0722 ± 0.018; in experiment [2], 0.00459 ± 0.0029.

As for UCCUGGAACAGCUUGCGAUAGUAUUUAGUUA, the “pre-steady-state target cleavage rate” value in experiment [1] (setting [3]) was 0.00418 ± 0.0033; in experiment [2], 0.00523 ± 0.0018.

In the case of UCCUGGAUGUGCUUGCAUAGUAUUUAGUCUA, the figures for the “pre-steady-state target cleavage rate” value in experiment [1] (setting [3]) and in experiment [2] were 0.0182 ± 0.006 and 0.00336 ± 0.0024, respectively.

Consider UCCUGGAUCAGCUUGCAUAGUAAUUACUUA, for which the “pre-steady-state target cleavage rate” value in experiment [1] (setting [3]) worked out at 0.0264 ± 0.0065; in experiment [2] it was 0.00233 ± 0.0022.

Regarding UCCUGGAUGAGCUUGCAAAGUAAUUAGUUA, the “pre-steady-state target cleavage rate” value turned out to be 0.0348 ± 0.0091 in experiment [1] (setting [3]) and 0.00431 ± 0.0022 in experiment [2].

Turning to UCCUGGAUGAGCUAGCAUAGUAUUUAGAAA, the “pre-steady-state target cleavage rate” value amounted to 0.209 ± 0.049 in experiment [1] (setting [3]) and 0.00297 ± 0.0019 in experiment [2].

As to UCCUGCUACAGCUUGCAAAGUAUUUAGAUA, the “pre-steady-state target cleavage rate” value stood at 0.0895 ± 0.012 in experiment [1] (setting [3]) and 0.00421 ± 0.0024 in experiment [2].

Take UCCUCCUUCAGCUUCCAUAGUAUUUAGUUA: the entries for the “pre-steady-state target cleavage rate” value in experiment [1] (setting [3]) and in experiment [2] were 0.0522 ± 0.015 and 0.00448 ± 0.0019, respectively.

As for UCCUGGAACAGCUUGCAUACUAUUUAGAUA, the “pre-steady-state target cleavage rate” value in experiment [1] (setting [3]) is 0.013 ± 0.0053; in experiment [2] it was 0.00312 ± 0.0022.

UCCUGGAUGUGCUUGCAUAGUAUGUAGUUA: the “pre-steady-state target cleavage rate” value in experiment [1] (setting [3]) came to 0.134 ± 0.026; in experiment [2], 0.00399 ± 0.0022.

UCCUGGAUCUGCUUGCAUAGUAUUUAGAUA: the results for the “pre-steady-state target cleavage rate” value in experiment [1] (setting [3]) and in experiment [2] were 0.0934 ± 0.016 and 0.00401 ± 0.0022, respectively.

For the sequence UCCUGCUACAGCUUGCAUAGUAUUUACUUA, the “pre-steady-state target cleavage rate” value in experiment [1] (setting [3]) turned out to be 0.171 ± 0.032; in experiment [2], 0.00356 ± 0.0027.

Turning to UCCUGGAACAGCUUGCACUAGUAUUUAGUUA, the figures for the “pre-steady-state target cleavage rate” value in experiment [1] (setting [3]) and in experiment [2] were 0.0388 ± 0.0091 and 0.00312 ± 0.0026, respectively.

For the sequence UCCUGGAAGUGCUUGCAUAGUAUUUAGUAA, the “pre-steady-state target cleavage rate” value in experiment [1] (setting [3]) was found to be 0.136 ± 0.022; in experiment [2], 0.00343 ± 0.0027.

For UCCUCCUACAGCAUGCAUAGAAUUUAGUUA, the entries for the “pre-steady-state target cleavage rate” value in experiment [1] (setting [3]) and in experiment [2] were 0.176 ± 0.044 and 0.00245 ± 0.0015, respectively.

As to UCCUGGUACAGCUUGCAUAGUAUUUUCUUA, the “pre-steady-state target cleavage rate” value stood at 0.0368 ± 0.016 in experiment [1] (setting [3]) and 0.00532 ± 0.0034 in experiment [2].

As to UCCUCCUACACCUUGCAUAGAAUUUAGUUA, the “pre-steady-state target cleavage rate” value in experiment [1] (setting [3]) came to 0.0594 ± 0.019; in experiment [2] it was 0.0018 ± 0.0016.

UCCUCCUACAGCUAGCAUAGUAUUUAGAUA: the results for the “pre-steady-state target cleavage rate” value in experiment [1] (setting [3]) and in experiment [2] were 0.144 ± 0.025 and 0.00495 ± 0.0024, respectively.

As to UCCUCCUACUGCUUGCAUAGUAUUUUCAAA, the results for the “pre-steady-state target cleavage rate” value in experiment [1] (setting [3]) and in experiment [2] were 0.0284 ± 0.0085 and 0.00274 ± 0.0026, respectively.

Take UCCUGCUACAGCUUGCAUUGUAUUAAGUUA: the “pre-steady-state target cleavage rate” value turned out to be 0.215 ± 0.03 in experiment [1] (setting [3]) and 0.00572 ± 0.0028 in experiment [2].

In the case of UCCUCCUAGAGCUUGCAUAGUAUUUUCAAA, the “pre-steady-state target cleavage rate” value in experiment [1] (setting [3]) amounted to 0.0731 ± 0.019; in experiment [2], 0.00252 ± 0.0022.

Take UCCUGGAACAGCUUGCAAAGUAUUUAGAAA: the “pre-steady-state target cleavage rate” value turned out to be 0.166 ± 0.038 in experiment [1] (setting [3]) and 0.00418 ± 0.002 in experiment [2].

In the case of UCCUCCUACAGCUUGCAUAGUAAUUAGAUA, the “pre-steady-state target cleavage rate” value in experiment [1] (setting [3]) was 0.179 ± 0.046; in experiment [2], 0.00553 ± 0.0026.

As to UCCUGCUAGAGCUUGCAUAGUAUUUACAAA, the entries for the “pre-steady-state target cleavage rate” value in experiment [1] (setting [3]) and in experiment [2] were 0.146 ± 0.039 and 0.00266 ± 0.0021, respectively.

Regarding UCCUGGAUGAGCUUGCAUAGUAAUUAGUAA, the “pre-steady-state target cleavage rate” value stood at 0.219 ± 0.042 in experiment [1] (setting [3]) and 0.00197 ± 0.0019 in experiment [2].

For UCCUGCUACAGCUAGCAUAGUAUUUAGAAA, the “pre-steady-state target cleavage rate” value in experiment [1] (setting [3]) was determined as 0.227 ± 0.051; in experiment [2], 0.00418 ± 0.0021.

As to UCCUGCUACAGCUUGCAUAGAAUUUAGAAA, the “pre-steady-state target cleavage rate” value was determined as 0.0373 ± 0.015 in experiment [1] (setting [3]) and 0.00251 ± 0.0016 in experiment [2].

Consider UCCUGCUACAGCUUGGAUAGUAUUUAGAUA, for which the “pre-steady-state target cleavage rate” value worked out at 0.0476 ± 0.016 in experiment [1] (setting [3]) and 0.00339 ± 0.001 in experiment [2].

As for UCCUGCUACAGCUUGCAUUGUAUUUACAAA, the “pre-steady-state target cleavage rate” value in experiment [1] (setting [3]) came out at 0.0245 ± 0.01; in experiment [2], 0.00313 ± 0.0028.

As to UCCUGGAUGAGCUAGCAUAGAAUUUAGUUA, the “pre-steady-state target cleavage rate” value in experiment [1] (setting [3]) stood at 0.0337 ± 0.011; in experiment [2], 0.00286 ± 0.0026.

As for UCCUCCUACAGGAUGCAUAGUAUUUAGAAA, the “pre-steady-state target cleavage rate” value in experiment [1] (setting [3]) stood at 0.0838 ± 0.015; in experiment [2], 0.00396 ± 0.0014.

Turning to UCCUGGAUCAGCUUGCAUAGUAUUUAUUA, the “pre-steady-state target cleavage rate” value in experiment [1] (setting [3]) stood at 0.044 ± 0.011; in experiment [2] it was 0.0033 ± 0.0024.

With UCCUGGAUCAGCUUGCAUAGUUAAUAGUUA, the entries for the “pre-steady-state target cleavage rate” value in experiment [1] (setting [3]) and in experiment [2] were 0.017 ± 0.0066 and 0.00344 ± 0.003, respectively.

Take UCCUGGAACAGCUUGGAUAGUAUUAAGUUA: the “pre-steady-state target cleavage rate” value stood at 0.186 ± 0.033 in experiment [1] (setting [3]) and 0.00405 ± 0.0034 in experiment [2].

Regarding UCCUCCUAGUGCUUGCAUAGUAUUUAGAAA, the “pre-steady-state target cleavage rate” value in experiment [1] (setting [3]) came out at 0.0113 ± 0.0046; in experiment [2], 0.00361 ± 0.0021.

As for UCCUGCUACAGCUUGCAAAGUUUUUAGUUA, the entries for the “pre-steady-state target cleavage rate” value in experiment [1] (setting [3]) and in experiment [2] were 0.0201 ± 0.0069 and 0.00207 ± 0.002, respectively.

In the case of UCCUGGAACAGCUUGCAAUAGUAUUUAGUUA, the “pre-steady-state target cleavage rate” value in experiment [1] (setting [3]) was found to be 0.0492 ± 0.013; in experiment [2] it was 0.0183 ± 0.0054.

On to UCCUCCUUGUGCUUGCAUAGUAUUUAGAAA, for which the “pre-steady-state target cleavage rate” value in experiment [1] (setting [3]) stood at 0.0325 ± 0.0085; in experiment [2] it was 0.00387 ± 0.0022.

Turning to UCCUGGAUGUCGAACCAUAGUAUUUAGUCA, the “pre-steady-state target cleavage rate” value in experiment [1] (setting [4]) and in experiment [2] was less than 0.0001 throughout.

On to UCCUGCUACUGCUUGCAUAGUAUUUAGUAA, for which the “pre-steady-state target cleavage rate” value in experiment [1] (setting [3]) was determined as 0.146 ± 0.034; in experiment [2], 0.00464 ± 0.0016.

Turning to UCCUGGAUGUGCUUGCAUAGUAUUUAGUAUA, the “pre-steady-state target cleavage rate” value was determined as 0.131 ± 0.019 in experiment [1] (setting [3]) and 0.00507 ± 0.0027 in experiment [2].

Take UCCUGGAACAGCUUGGAUAGUAUUUAGAAA: the entries for the “pre-steady-state target cleavage rate” value in experiment [1] (setting [3]) and in experiment [2] were 0.0385 ± 0.012 and 0.00373 ± 0.0019, respectively.

In the case of UCCUGGAACAGCUAGCAUAGUAUUUAGAUA, the figures for the “pre-steady-state target cleavage rate” value in experiment [1] (setting [3]) and in experiment [2] were 0.118 ± 0.02 and 0.0041 ± 0.0023, respectively.

Regarding UCCUCCUACAGGAUGCAUAGUAUUUACAAA, the “pre-steady-state target cleavage rate” value is 0.0521 ± 0.011 in experiment [1] (setting [3]) and 0.0028 ± 0.0027 in experiment [2].

UCCUCCUACACCUUGCAUAGUUUUUAGUUA: the “pre-steady-state target cleavage rate” value in experiment [1] (setting [3]) was 0.0414 ± 0.012; in experiment [2], 0.00443 ± 0.002.

As to “UCCUGGAUGUCGAACGUUAGUAUUUUCAAA [g6:g13:cont:t1A]”, the “pre-steady-state target cleavage rate” value in experiment [1] (setting [4]) and in experiment [2] was less than 0.0001 each time.

As for UCCUGGUACAGCUUGCAUUGUAUUUAGAAA, the figures for the “pre-steady-state target cleavage rate” value in experiment [1] (setting [3]) and in experiment [2] were 0.0202 ± 0.0075 and 0.00329 ± 0.0019, respectively.

As for UCCUCCUACAGGUUCCAUAGUAUUUAGUUA, the results for the “pre-steady-state target cleavage rate” value in experiment [1] (setting [3]) and in experiment [2] were 0.0813 ± 0.027 and 0.0023 ± 0.0012, respectively.

In the case of UCCUGGAUGAGCUUGCAUAGUAUUUAUUUA, the “pre-steady-state target cleavage rate” value in experiment [1] (setting [3]) was 0.0843 ± 0.024; in experiment [2], 0.00435 ± 0.0029.

UCCUCCUACUGCUUGCAUAGUAUUUAGAAA: the “pre-steady-state target cleavage rate” value is 0.0658 ± 0.017 in experiment [1] (setting [3]) and 0.00462 ± 0.0021 in experiment [2].

As to UCCUGCUACAGCUUGCAUAGUAUUUACAUA, the figures for the “pre-steady-state target cleavage rate” value in experiment [1] (setting [3]) and in experiment [2] were 0.157 ± 0.041 and 0.0023 ± 0.0023, respectively.

For the sequence UCCUGGUUGAGCUUGCAUAGUAUUUUCAAA, the results for the “pre-steady-state target cleavage rate” value in experiment [1] (setting [3]) and in experiment [2] were 0.0103 ± 0.006 and 0.00218 ± 0.0021, respectively.

Regarding UCCUGGAUCAGCUUGCAAAGUAUUUACAAA, the “pre-steady-state target cleavage rate” value in experiment [1] (setting [3]) came out at 0.0432 ± 0.012; in experiment [2], 0.00563 ± 0.0037.

For UCCUCCUACAGCUAGCAUAGUAUUUACUUA, the “pre-steady-state target cleavage rate” value in experiment [1] (setting [3]) worked out at 0.15 ± 0.022; in experiment [2], 0.00296 ± 0.0027.
